IL-1B inflam inh: qHTS for Inhibitors of Inflammasome Signaling: IL-1-beta AlphaLISA Primary Screen. THP-1 LPS/ATP IL-1B secretion, AlphaLISA, 16 h; active compounds read low. 360,000 compounds, 4.7% hits. activity change, % at 57.5 µM. AID 743279, 2014; in the data active = activity change below about -50%; inconclusive = mostly about -30% to -49%; note: % is set by controls: 0 for no effect and ±100 for the full control effect
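THP-1 cells pretreated 1 hr with compounds (up to 57.5 uM final), then stimulated with LPS (250 ng/mL final) plus ATP (1.25 mM final); secreted IL-1B measured by AlphaLISA after 16 hr, decreased signal indicating inhibition.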
Vif-A3F inh: qHTS for Inhibitors of Vif-A3F Interactions: qHTS; HeLa A3F-eYFP + Vif (tagged APOBEC3F with the HIV-1 protein that degrades it), YFP fluorescence increase; Potency, µM (series often up to 46.1 µM), inactives show at the top dose activity, negative = active; 390,000 compounds, 0.2% hits; AID 602313, 2012; note: potency is the fitted concentration of half-maximal effect; % of control where 0% means no effect; nearly all actives have a fitted effect of over 65% in size
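HeLa cells stably expressing A3F-eYFP plus Vif, plated and incubated overnight at 37 deg C, then exposed to compounds overnight at 37 deg C. Blocked degradation read as raised yellow fluorescence (Ex 488/Em 500-530).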
SW480 rerep: A quantitative high throughput screen for small molecules that induce DNA re-replication in SW480 colon adenocarcinoma cells | SW480 DNA re-replication, Hoechst DNA content imaging, 48 h | Potency, µM (series often up to 46.1 µM), for inactives: top-dose re-replication activation, actives largely listed as activators | AID 624297, 2012 | 340,000 compounds, 1.8% hits; note: potency is the fitted concentration of half-maximal effect; % of control where 0% means no effect; nearly all actives have a fitted effect of over 55% in size
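250 cells/well; 23 nL cpd via pin tool; 48 hr, 37 C, 5% CO2; Hoechst 40 min; imager read of total nuclear intensity, ex 405/em 500-530 nm.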
Giardia killer: Small Molecules that selectively kill Giardia lamblia: qHTS. AID 540267, 2011. activity change, % at 7.66 µM, hits read low. Giardia lamblia trophozoite viability. 340,000 compounds, 0.15% hits; in the data active = activity change below about -80%; inconclusive = between about -30% and that limit;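 note: parasites exposed to compound for two days anaerobically before the ATP read; % is set by controls: 0 for no effect and ±100 for the full control effect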
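Compounds were tested on trophozoites seeded at 100 cells/well and held 48 hrs at 37 deg C anaerobically. An ATP-based luminescent kit measured the remaining live cells.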
Vif-APOBEC3G blk: qHTS for Inhibitors of Vif-A3G Interactions: qHTS; Potency, µM (titrated, usually from 46.1 µM), for inactives: at the top dose activity, negative = active, usual class: inhibitors; HeLa A3G-eYFP + Vif (tagged APOBEC3G with the HIV-1 protein that degrades it), YFP fluorescence, overnight; 410,000 compounds, 0.076% hits; note: potency is the fitted concentration of half-maximal effect; % is set by controls: 0 for no effect and ±100 for the full control effect; nearly all actives have a fitted effect of over 60% in size
Target sequence (Q9HC16 whole entry, looked up): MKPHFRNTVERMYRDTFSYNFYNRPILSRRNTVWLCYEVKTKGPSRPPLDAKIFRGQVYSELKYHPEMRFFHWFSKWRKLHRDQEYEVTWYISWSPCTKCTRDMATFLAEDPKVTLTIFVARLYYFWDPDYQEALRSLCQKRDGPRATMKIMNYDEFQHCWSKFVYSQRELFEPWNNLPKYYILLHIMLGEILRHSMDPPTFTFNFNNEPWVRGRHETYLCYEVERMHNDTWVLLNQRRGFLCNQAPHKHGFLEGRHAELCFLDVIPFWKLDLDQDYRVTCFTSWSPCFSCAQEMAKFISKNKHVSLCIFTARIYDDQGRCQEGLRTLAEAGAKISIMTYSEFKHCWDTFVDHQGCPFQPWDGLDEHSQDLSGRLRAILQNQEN
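HeLa cells stably expressing Vif and C-terminally eYFP-tagged A3G, seeded overnight at 37 deg C, then exposed to compound by pintool overnight at 37 deg C. Rise in yellow fluorescence (Ex 488/Em 500-530, Acumen) marks blocked Vif-driven A3G degradation.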
MCF10A rerep: A quantitative high throughput screen for small molecules that induce DNA re-replication in MCF 10a normal breast cells; MCF 10A DNA re-replication, Hoechst nuclear intensity, 48 h; Potency, µM (doses to about 46.1 µM), for inactives: at the top dose activity, positive = re-replication, hits mostly activators; 350,000 compounds, 2.9% hits; AID 624296, 2012; note: potency is the fitted concentration of half-maximal effect; % of control where 0% means no effect; nearly all actives have a fitted effect of over 50% in size
An asterisk follows results filed as active; u = inconclusive; x = no result given; [ ] = dose if it differs, or a comment. Most compounds without a hit are left out; they make up all but 6.9% or so of the library. Unless noted, calls come from the whole dose curve; as a rule, active = well fitted curve in the direction sought with a large enough effect; inconclusive = small, poorly fitted or top-dose-only effect, or another doubt; inactive = no such curve, though single readings can be large; an effect the other way counts as inactive or inconclusive.

SMILES	IL-1B inflam inh	Vif-A3F inh	SW480 rerep	Giardia killer	Vif-APOBEC3G blk	MCF10A rerep
CC1(C)CC(=O)c2sc(NC(=O)C(C)(C)C)nc2C1	-8.3	5.2%	1.9%	-7.9	9.6%	6.8%
COc1cccc(S(=O)(=O)NCC(=O)Nc2ccc(C(C)(C)C)cc2)c1	-59.9*	-3.5%	-4.6%	14.1	1.8%	0.9%
C=CCn1c(CCC(=O)O)ccc1-c1ccccc1	-77.2*	-5.7%	0.8%	-17.2	1.2%	2.1%
CCc1cc(=O)n2[nH]c(-c3ccccc3)c(-c3ccccc3)c2n1	33.7	0.4%	20.6µM*	-5.7	-20.2%	u
COc1ccccc1N1CCN(C(=O)C2CCN(S(=O)(=O)Cc3ccccc3)CC2)CC1	x	1.3%	x	x	-4.3%	x
Cc1c(Cl)cccc1NC(=S)NCCc1ccc(F)cc1	-82.2*	u	-0.8%	15.2	2.4%	9.8%
Cc1ccc(C(C)C)c(OCCOCCN2CCNCC2)c1	-11.9	15.3%	17.8%	-18.6	-0.4%	u
O=c1c2c(C(F)(F)F)cc(C(F)(F)F)nc2[nH]n1-c1ccccc1	-74.9*	0.2%	1.2%	-4.5	0.9%	7.9%
Cc1cc(N(C)C)c(C)cc1/C=C/c1ccnc2ccccc12	x	x	x	x	14.1µM*	x
CC1(C)OC[C@@H]2O[C@@]3(C(=O)O)OC(C)(C)O[C@@H]3[C@@H]2O1	x	x	-0.5%	x	x	3.3%
CCn1cc(C(=O)OCC(=O)Nc2cccc(C(C)=O)c2)c(=O)c2ccc(C)nc21	x	-11.6%	x	x	2.1%	x
O=C1c2ccccc2C(=O)N1c1cccc(N2C(=O)c3ccccc3C2=O)n1	x	x	x	-13.1	-1.2%	x
COc1cccc(Nc2ncccc2C(=O)Nc2ccccc2)c1	u	-8.2%	u	-0.9	-2.4%	23.1µM*
O=C(CSc1nnc(-c2ccccc2O)n1Cc1ccccc1)NNC(=O)c1ccccc1O	0.0	-1.4%	x	4.5	-5.5%	12.9%
O=C(/C=C/c1ccc2c(c1)OCO2)c1ccccn1	-1.5	u	10.7%	0.9	u	14.4%
Cc1ccc(-n2c(=O)cc(N3CCN(c4ccccc4Cl)CC3)[nH]c2=O)cc1	x	-10.0%	x	x	-9.8%	x
COc1ccc(CSc2ccc(-c3nc4ccccn4c3NCc3ccccc3)cc2OC)cc1	u	-0.1%	u	1.2	4.6%	23.1µM*
CSc1nc(NCC(C)C)c2c3c(sc2n1)CN(C)CC3	3.4	-0.9%	6.1%	-3.3	-6.3%	15.3%
COc1ccc(C(=O)C(CN2CCOCC2)c2ccccc2)cc1 (configuration not stated)	-98.6*	-2.8%	-1.8%	-11.9	-22.8%	u
O=C(Nc1c(C(=O)c2ccc(F)cc2)oc2ccccc12)c1cc(-c2ccccc2)on1	x	-13.9%	x	x	-0.8%	x
C=CCNc1nc(NCc2cccc(OC)c2)c2sc(-c3ccccc3)cc2n1	-107.7*	x	x	x	-9.2%	x
Cc1cccc(OCCn2c(SCC(=O)O)nc3ccccc32)c1	x	-0.9%	x	x	-13.0%	x

Assay outcomes (PubChem)
